According to PubChem BioAssay (EPA / NIEHS):
Records with an inconclusive call do not appear. The source made the active and inactive calls. Rule for the calls, unless noted: active = hit-call score of the fitted dose curve at least 0.9, where 1 is the maximum; inconclusive = response in the unintended direction; inactive = score below 0.9.

Assays:
[1] = read-out: ABC Transporter (ABCB11), ABCB11 (gene 8647); test: CLD_ABCB11_48hr: CellzDirect (CLD) Gene Expression Assay for ABC Transporter (ABCB11) at 48 hours (AID 2283697)
Outline: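 Induction of ABCB11 mRNA relative to 0.2% DMSO, measured at 48 h by qNPA chemiluminescence. Cultured human hepatocytes (two donors) received fresh dosing solutions at several concentrations on two consecutive days.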

[2] = read-out: Cytochrome P450 3A4 (Homo sapiens) (UniProt P08684); test: CLD_CYP3A4_48hr: CellzDirect (CLD) Gene Expression Assay for xenobiotic metabolism (CYP3A4) at 48 hours (AID 2283698)
Outline: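 CYP3A4 induction read by qNPA chemiluminescence after 48 h, with fresh dosing solutions on consecutive days, in cultured human hepatocytes (two donors). Vehicle 0.2% DMSO as baseline; microscopy-based cytotoxicity annotated yes/no alongside data.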

[3] = read-out: Cytochrome P450 2B6 (Homo sapiens) (UniProt P20813); test: CLD_CYP2B6_48hr: CellzDirect (CLD) Gene Expression Assay for xenobiotic metabolism (CYP2B6) at 48 hours (AID 2283699);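 note: actives raise transcript level above DMSO so potency reflects induction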
Outline: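 CYP2B6 transcript induction, read by quantitative nuclease protection (S1 digestion, chemiluminescent detection) 48 h after dosing, is fitted upward against 0.2% DMSO. Cultured human liver primary cells, two donor preparations, received fresh chemical daily over multiple concentrations.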

[4] = read-out: Cytochrome P450 2C9 (Homo sapiens) (UniProt P11712); test: CLD_CYP2C9_48hr: CellzDirect (CLD) Gene Expression Assay for xenobiotic metabolism (CYP2C9) at 48 hours (AID 2283701; active = hit-call score of the fitted dose curve at least 0.9, where 1 is the maximum; inactive = score below 0.9)
Outline: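 mRNA level measured by quantitative nuclease protection (S1 digestion, chemiluminescent detection) in lysates of human primary hepatocytes exposed 48 h with daily re-dosing. Induction fitted positively versus 0.2% DMSO; morphology-based cytotoxicity flagged yes/no.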

[5] = CLD_ACTIN_48hr: CellzDirect (CLD) Gene Expression Assay for Baseline Control (Actin) at 48 hours (AID 2283702)
Outline: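 Background-control actin mRNA read by qNPA chemiluminescence at 48 h. Human hepatocyte cultures from two donors received fresh multi-concentration chemical doses daily for two days; 0.2% DMSO served as vehicle baseline.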

[6] = read-out: xenobiotic metabolism (CYP1A2), CYP1A2 (gene 1544); test: CLD_CYP1A2_48hr: CellzDirect (CLD) Gene Expression Assay for xenobiotic metabolism (CYP1A2) at 48 hours (AID 2283703)
Outline: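 Cytotoxicity was flagged yes/no from morphology, while CYP1A2 transcript induction was detected by qNPA chemiluminescence after a 48-hour exposure. Human primary hepatocyte cultures from separate donors received fresh dosing solutions daily over two days, with 0.2% DMSO as vehicle and baseline.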

[7] = read-out: xenobiotic metabolism (CYP1A1), CYP1A1 (gene 1543); test: CLD_CYP1A1_48hr: CellzDirect (CLD) Gene Expression Assay for xenobiotic metabolism (CYP1A1) at 48 hours (AID 2283705)
Outline: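 CYP1A1 transcript measured by quantitative nuclease protection (chemiluminescent) 48 h after two daily treatments of human hepatocyte cultures, versus 0.2% DMSO. Morphology-based cytotoxicity flags accompany data; two donor preparations used.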

[8] = read-out: Glyceraldehyde-3-phosphate dehydrogenase (Homo sapiens) (UniProt P04406); test: CLD_GAPDH_48hr: CellzDirect (CLD) Gene Expression Assay for Baseline Control (Glyceraldehyde 3-phosphate dehydrogenase) at 48 hours (AID 2283706);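 note: active means higher GAPDH mRNA than DMSO vehicle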
Outline: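 GAPDH baseline-control readout: qNPA chemiluminescent mRNA quantitation in human liver primary cells 48 h after daily dosing on two consecutive days, vehicle 0.2% DMSO; gain of signal fitted against DMSO, cytotoxicity flagged by phase-contrast morphology.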

[9] = read-out: organic anion transporter (SLCO1B1), SLCO1B1 (gene 10599); test: CLD_SLCO1B1_48hr: CellzDirect (CLD) Gene Expression Assay for organic anion transporter (SLCO1B1) at 48 hours (AID 2283707)
Outline: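 SLCO1B1 transcript quantified by qNPA with chemiluminescent readout after 48 h of once-daily chemical exposure. Cultured human primary hepatocytes came from two donors, with 0.2% DMSO vehicle; positive-direction fitting against DMSO, cytotoxicity flagged by morphology.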

[10] = read-out: glucuronosyltransferase (UGT1A1), UGT1A1 (gene 54658); test: CLD_UGT1A1_48hr: CellzDirect (CLD) Gene Expression Assay for glucuronosyltransferase (UGT1A1) at 48 hours (AID 2283709);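 note: actives increase expression relative to DMSO so potency refers to induction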
Outline: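 Quantitative nuclease protection assay (chemiluminescent) for UGT1A1 mRNA at 48 h in human hepatocyte cultures from two donors, redosed daily with fresh solutions. Induction fitted relative to 0.2% DMSO; phase-contrast morphology annotated cytotoxicity.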

[11] = read-out: sulfotransferase (SULT2A), SULT2A1 (gene 6822); test: CLD_SULT2A_48hr: CellzDirect (CLD) Gene Expression Assay for sulfotransferase (SULT2A) at 48 hours (AID 2283710);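 note: hits raise SULT2A1 transcript above the 0.2% DMSO vehicle baseline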
Outline: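 SULT2A1 transcript measured by qNPA chemiluminescence in human primary hepatocyte cultures after 48 h, with fresh dosing solutions on two consecutive days; gain-of-signal fitting against 0.2% DMSO vehicle; cytotoxicity annotated from phase-contrast morphology.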

[12] = read-out: HMG-CoA synthase (HMGCS2), HMGCS2 (gene 3158); test: CLD_HMGCS2_48hr: CellzDirect (CLD) Gene Expression Assay for HMG-CoA synthase (HMGCS2) at 48 hours (AID 2283711)
Outline: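 mRNA induction read by qNPA chemiluminescence, 48 h after dosing. Cultured primary human liver cells (two donor preparations) received fresh compound daily over two days against 0.2% DMSO vehicle; morphology-based cytotoxicity noted alongside.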

[13] = read-out: glucuronosyltransferase (UGT1A1), UGT1A1 (gene 54658); test: CLD_UGT1A1_24hr: CellzDirect (CLD) Gene Expression Assay for glucuronosyltransferase (UGT1A1) at 24 hours (AID 2283696)
Outline: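 UGT1A1 transcript induction was measured by quantitative nuclease protection assay (chemiluminescence) in human hepatocyte cultures 24 h after daily fresh dosing, with 0.2% DMSO as vehicle and baseline.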

[14] = CEETOX_H295R_MTT_cell_viability: Viability Assessment in the CeeTox HT-H295R MTT Assay (AID 2283718; active = hit-call score of the fitted dose curve at least 0.9, where 1 is the maximum; inactive = score below 0.9)
Outline: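 H295R cells prestimulated 48 h with 10 uM forskolin, then exposed 48 h to test chemical (0.1% DMSO final). Viability by MTT (0.5 mg/ml, 4 h, 37 C), absorbance 570/650 nm; percent change versus DMSO, bidirectional fit.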

[15] = STM_H9_OrnithineISnorm_perc: Stemina devTOX quickPredict H9 human embryonic stem cell (hESC)-based Assay for Ornithine (ORN) Metabolite Biomarker, Normalized (AID 2283712; active = hit-call score of the fitted dose curve at least 0.9, where 1 is the maximum; inactive = score below 0.9;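 note: ornithine released into spent medium during last day measured by mass spectrometry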)
Outline: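 Ornithine secreted by H9 hESCs after 72h compound treatment (daily media/compound renewal) was quantified in final-day media by UPLC-HRMS. Values are isotope-standard-normalized, expressed relative to 0.1% DMSO, fitted in positive direction.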

[16] = STM_H9_CystineISnorm_perc: Stemina devTOX quickPredict H9 human embryonic stem cell (hESC)-based Assay for Cystine (CYSS) Metabolite Biomarker, Normalized (AID 2283713; active = hit-call score of the fitted dose curve at least 0.9, where 1 is the maximum; inactive = score below 0.9)
Outline: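 Cells are held undifferentiated and treated for 72h, receiving fresh medium with compound every 24h. Cystine secreted during the final day is quantified by UPLC-HRMS against a labeled spike-in, then expressed relative to the DMSO vehicle median.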

[17] = STM_H9_OrnCyssISnorm_ratio: Stemina devTOX quickPredict H9 human embryonic stem cell (hESC)-based Assay for Ornithine (ORN):Cystine (CYSS) Ratio (AID 2283714)
Outline: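 H9 hESC, 72h, q24h re-dose; last-day media → acetonitrile deproteinization → UPLC-HRMS. ORN:CYSS ratio from isotope-normalized EIC areas, vs 0.1% DMSO; MTX references on each plate.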

[18] = read-out: alkyl and aryl transferase (GSTA2), GSTA2 (gene 2939); test: CLD_GSTA2_48hr: CellzDirect (CLD) Gene Expression Assay for alkyl and aryl transferase (GSTA2) at 48 hours (AID 2283708);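 note: active means mRNA induction above DMSO vehicle baseline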
Outline: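 GSTA2 mRNA quantified by qNPA chemiluminescence in human primary hepatocyte lysates after 48 h of daily fresh chemical dosing. Increases fitted against 0.2% DMSO vehicle baseline; cytotoxicity from morphology annotated yes/no.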

Measured: AC50

Sequence of Cytochrome P450 3A4 (Homo sapiens) (P08684 whole entry, looked up): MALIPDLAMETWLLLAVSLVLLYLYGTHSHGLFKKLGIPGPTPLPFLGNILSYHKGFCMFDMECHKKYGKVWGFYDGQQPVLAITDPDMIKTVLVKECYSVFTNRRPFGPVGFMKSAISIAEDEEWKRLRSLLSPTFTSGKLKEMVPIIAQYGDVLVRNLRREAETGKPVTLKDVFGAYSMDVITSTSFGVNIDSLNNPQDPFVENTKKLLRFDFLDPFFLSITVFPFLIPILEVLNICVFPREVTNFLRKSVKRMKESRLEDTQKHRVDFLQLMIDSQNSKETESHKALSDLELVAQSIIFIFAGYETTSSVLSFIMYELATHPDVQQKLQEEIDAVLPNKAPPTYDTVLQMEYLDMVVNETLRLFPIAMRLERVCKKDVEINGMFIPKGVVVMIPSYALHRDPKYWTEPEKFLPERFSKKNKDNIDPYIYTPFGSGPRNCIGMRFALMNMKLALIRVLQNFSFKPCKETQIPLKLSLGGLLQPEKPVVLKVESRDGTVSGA
Sequence of Glyceraldehyde-3-phosphate dehydrogenase (Homo sapiens) (P04406 whole entry, looked up): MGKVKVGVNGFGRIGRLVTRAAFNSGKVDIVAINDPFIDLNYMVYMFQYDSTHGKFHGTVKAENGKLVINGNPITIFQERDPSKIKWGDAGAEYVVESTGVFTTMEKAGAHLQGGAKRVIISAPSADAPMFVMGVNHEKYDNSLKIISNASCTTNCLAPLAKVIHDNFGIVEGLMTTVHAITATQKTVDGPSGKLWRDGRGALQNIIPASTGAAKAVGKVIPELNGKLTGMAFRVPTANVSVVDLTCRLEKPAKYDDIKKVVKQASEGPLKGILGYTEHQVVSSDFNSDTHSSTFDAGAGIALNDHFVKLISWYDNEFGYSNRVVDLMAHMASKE

COC(=O)NS(=O)(=O)c1ccc(N)cc1
not listed: [13] | [14] | [15] | [16] | [17] | [18]
inactive: all other assays above

Cc1nc(N(C)C)nc(OC(=O)N(C)C)c1C
inactive: [13] | [1] | [2] | [4] | [5] | [7] | [8] | [10] | [14]
active: [3] 5.26 µM | [6] 3.27 µM

CS(=O)(=O)c1cc(C(F)(F)F)ccc1C(=O)c1cnoc1C1CC1
inactive: [13] | [7] | [8] | [9] | [10] | [11] | [12] | [16]
active: [2] 29.1 µM | [3] 9.48 µM | [6] 20 µM | [15] 0.0772 µM

N#CN=C1SCCN1Cc1ccc(Cl)nc1
active: [2] 20 µM | [3] 9.25 µM
inactive: [1] | [4] | [6] | [9] | [11] | [15] | [16] | [17] | [14]

COCc1cnc(C2=NC(C)(C(C)C)C(=O)N2)c(C(=O)O)c1 (stereo unspecified)
not listed: [4] | [5] | [9] | [10] | [12] | [13] | [18]
inactive: all other assays above

Clc1nc(Cl)nc(Nc2ccccc2Cl)n1
inactive: [1] | [2] | [3] | [5] | [6] | [7] | [8] | [9] | [10] | [14]

CC(C)C1(C)N=C(c2ncccc2C(=O)O)NC1=O (stereo unspecified)
inactive: [1] | [2] | [8] | [9] | [10] | [15] | [16]
active: [3] 0.000587 µM

COC(=O)NC(=S)Nc1ccccc1NC(=S)NC(=O)OC
active: [2] 3.45 µM | [3] 20 µM | [6] 15.7 µM | [7] 3.32 µM
not listed: [8] | [15] | [16] | [17] | [18]
inactive: all other assays above

CC(C)(C)C(=O)C(Oc1ccc(Cl)cc1)n1cncn1 (stereo unspecified)
inactive: [13] | [10] | [11] | [15] | [14]
active: [2] 1.5 µM | [3] 3.31 µM | [6] 12.9 µM | [7] 8.65 µM | [16] 34.3 µM | [17] 71.8 µM

COP(=S)(OC)SCn1nnc2ccccc2c1=O
active: [2] 12.8 µM | [3] 4.19 µM | [6] 0.409 µM | [7] 1.36 µM
inactive: [1] | [4] | [9] | [11] | [14]

C=C(C)CN(CC)c1c([N+](=O)[O-])cc(C(F)(F)F)cc1[N+](=O)[O-]
inactive: [1] | [3] | [5] | [6] | [7] | [8] | [9] | [11]
active: [2] 3.97 µM

Clc1cccc(C(Cl)(Cl)Cl)n1
active: [2] 3.02 µM | [3] 1.47 µM | [7] 3.97 µM | [15] 19.7 µM
not listed: [1] | [12] | [14] | [17]
inactive: all other assays above

CNC(=O)Oc1cccc2ccccc12
inactive: [13] | [2] | [18] | [15] | [14]
active: [3] 4.42 µM | [6] 3.23 µM | [7] 3.57 µM | [16] 2.87 µM | [17] 2.71 µM

COc1cc(OC)nc(NC(=O)NS(=O)(=O)c2ncccc2OCC(F)(F)F)n1
active: [2] 20 µM
not listed: [8] | [10] | [13] | [14] | [17] | [18]
inactive: all other assays above

OC(c1ccc(Cl)cc1)(c1ccc(Cl)cc1)C(Cl)(Cl)Cl
inactive: [1] | [4] | [6] | [9] | [11]
active: [2] 11 µM | [3] 4.47 µM | [7] 20 µM
